Measured values: the supplement of paper PMC11732987, “Enantioselective OTUD7B fragment discovery through chemoproteomics screening and high-throughput optimisation” (Communications Chemistry, 2025)

Experiments:
Test in all cases: log2 ratio of Biotin-Ahx-Ub-VS probe labelling (fragment/DMSO); higher = less target engagement (more negative = stronger competition), active = hit call of the paper (q ≤ 0.05, log2 ratio ≤ -1)
Details in all cases: compound concentration: 200 uM; treatment time: 3 h
USP16 = USP16 (UniProt Q9Y5T5)
Sequence of USP16 (Q9Y5T5 whole entry, looked up, the tested form may be a part): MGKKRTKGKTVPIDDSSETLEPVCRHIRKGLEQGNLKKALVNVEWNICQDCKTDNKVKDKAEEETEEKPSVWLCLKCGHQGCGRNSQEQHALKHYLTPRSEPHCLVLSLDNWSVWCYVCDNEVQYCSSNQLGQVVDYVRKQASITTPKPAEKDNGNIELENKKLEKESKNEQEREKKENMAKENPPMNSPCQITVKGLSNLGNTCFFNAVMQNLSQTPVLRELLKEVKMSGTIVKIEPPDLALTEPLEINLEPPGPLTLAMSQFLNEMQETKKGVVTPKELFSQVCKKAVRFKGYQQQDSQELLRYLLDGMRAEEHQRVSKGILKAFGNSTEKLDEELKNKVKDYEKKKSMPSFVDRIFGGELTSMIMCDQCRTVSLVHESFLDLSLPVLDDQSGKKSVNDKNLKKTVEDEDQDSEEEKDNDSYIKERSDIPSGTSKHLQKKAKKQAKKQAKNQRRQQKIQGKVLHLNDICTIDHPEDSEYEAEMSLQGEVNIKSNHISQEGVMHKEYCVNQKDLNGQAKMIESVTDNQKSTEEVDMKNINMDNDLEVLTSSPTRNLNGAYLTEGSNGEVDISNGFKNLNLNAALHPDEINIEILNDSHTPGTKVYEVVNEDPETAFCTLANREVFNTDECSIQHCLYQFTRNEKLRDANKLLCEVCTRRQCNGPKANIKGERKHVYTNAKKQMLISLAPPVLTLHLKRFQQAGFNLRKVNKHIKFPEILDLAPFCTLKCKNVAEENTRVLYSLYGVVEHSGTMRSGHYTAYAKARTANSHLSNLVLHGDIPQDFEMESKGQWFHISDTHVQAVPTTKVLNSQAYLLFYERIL
Outline: (§1)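 Using Biotin-Ahx-Ub-VS at 0.5 µM final for 1 h, DUBs were labelled in HEK293T lysate (495 µg per sample) that had first been treated in triplicate with fragment at 200 µM or vehicle for 3 h. NeutrAvidin enrichment, LysC and trypsin digestion and diaPASEF LC-MS/MS followed. Spectronaut label-free quantities were global-median-normalised. Values are average log2 fragment/vehicle ratios by unpaired t-test, using proteins with ≥2 unique peptides.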

USP19 = target: T1, USP19 (UniProt O94966)
T1 sequence (whole entry): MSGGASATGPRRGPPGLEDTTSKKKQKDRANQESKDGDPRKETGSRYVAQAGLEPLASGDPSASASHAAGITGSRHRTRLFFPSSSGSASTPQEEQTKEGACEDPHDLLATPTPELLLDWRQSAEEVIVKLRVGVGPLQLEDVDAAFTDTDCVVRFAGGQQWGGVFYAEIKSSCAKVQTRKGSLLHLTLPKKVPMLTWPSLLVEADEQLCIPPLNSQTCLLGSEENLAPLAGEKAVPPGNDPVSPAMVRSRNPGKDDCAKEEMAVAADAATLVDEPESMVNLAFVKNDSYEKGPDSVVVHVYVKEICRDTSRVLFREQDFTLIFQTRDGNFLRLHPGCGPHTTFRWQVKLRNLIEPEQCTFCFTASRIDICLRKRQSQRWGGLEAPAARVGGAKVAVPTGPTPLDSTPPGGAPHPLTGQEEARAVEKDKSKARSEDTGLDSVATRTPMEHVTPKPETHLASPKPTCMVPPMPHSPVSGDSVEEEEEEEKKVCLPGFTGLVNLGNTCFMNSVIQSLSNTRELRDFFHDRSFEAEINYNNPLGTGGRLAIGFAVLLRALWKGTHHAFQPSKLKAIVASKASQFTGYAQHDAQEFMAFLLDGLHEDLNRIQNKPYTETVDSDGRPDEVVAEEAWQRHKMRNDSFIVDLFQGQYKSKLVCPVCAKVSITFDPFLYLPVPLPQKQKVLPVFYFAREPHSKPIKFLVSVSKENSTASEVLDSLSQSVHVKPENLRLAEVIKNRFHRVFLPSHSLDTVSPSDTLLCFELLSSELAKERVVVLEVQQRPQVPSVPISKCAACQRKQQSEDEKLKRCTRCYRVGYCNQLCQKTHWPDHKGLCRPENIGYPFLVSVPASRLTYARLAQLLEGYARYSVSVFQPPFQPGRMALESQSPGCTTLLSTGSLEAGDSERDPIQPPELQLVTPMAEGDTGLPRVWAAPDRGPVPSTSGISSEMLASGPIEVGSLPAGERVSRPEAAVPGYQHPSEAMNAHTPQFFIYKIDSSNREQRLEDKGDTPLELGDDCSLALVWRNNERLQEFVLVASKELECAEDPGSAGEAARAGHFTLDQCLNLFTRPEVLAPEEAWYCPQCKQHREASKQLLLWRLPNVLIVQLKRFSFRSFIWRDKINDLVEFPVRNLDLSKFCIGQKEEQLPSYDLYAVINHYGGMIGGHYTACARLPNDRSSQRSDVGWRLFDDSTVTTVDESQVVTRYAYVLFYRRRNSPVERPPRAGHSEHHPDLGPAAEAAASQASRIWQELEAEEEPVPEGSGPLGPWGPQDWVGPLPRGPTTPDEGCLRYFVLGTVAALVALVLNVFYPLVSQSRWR
Outline: as §1

USP24 = USP24 (UniProt Q9UPU5)
Sequence of USP24 (Q9UPU5 whole entry): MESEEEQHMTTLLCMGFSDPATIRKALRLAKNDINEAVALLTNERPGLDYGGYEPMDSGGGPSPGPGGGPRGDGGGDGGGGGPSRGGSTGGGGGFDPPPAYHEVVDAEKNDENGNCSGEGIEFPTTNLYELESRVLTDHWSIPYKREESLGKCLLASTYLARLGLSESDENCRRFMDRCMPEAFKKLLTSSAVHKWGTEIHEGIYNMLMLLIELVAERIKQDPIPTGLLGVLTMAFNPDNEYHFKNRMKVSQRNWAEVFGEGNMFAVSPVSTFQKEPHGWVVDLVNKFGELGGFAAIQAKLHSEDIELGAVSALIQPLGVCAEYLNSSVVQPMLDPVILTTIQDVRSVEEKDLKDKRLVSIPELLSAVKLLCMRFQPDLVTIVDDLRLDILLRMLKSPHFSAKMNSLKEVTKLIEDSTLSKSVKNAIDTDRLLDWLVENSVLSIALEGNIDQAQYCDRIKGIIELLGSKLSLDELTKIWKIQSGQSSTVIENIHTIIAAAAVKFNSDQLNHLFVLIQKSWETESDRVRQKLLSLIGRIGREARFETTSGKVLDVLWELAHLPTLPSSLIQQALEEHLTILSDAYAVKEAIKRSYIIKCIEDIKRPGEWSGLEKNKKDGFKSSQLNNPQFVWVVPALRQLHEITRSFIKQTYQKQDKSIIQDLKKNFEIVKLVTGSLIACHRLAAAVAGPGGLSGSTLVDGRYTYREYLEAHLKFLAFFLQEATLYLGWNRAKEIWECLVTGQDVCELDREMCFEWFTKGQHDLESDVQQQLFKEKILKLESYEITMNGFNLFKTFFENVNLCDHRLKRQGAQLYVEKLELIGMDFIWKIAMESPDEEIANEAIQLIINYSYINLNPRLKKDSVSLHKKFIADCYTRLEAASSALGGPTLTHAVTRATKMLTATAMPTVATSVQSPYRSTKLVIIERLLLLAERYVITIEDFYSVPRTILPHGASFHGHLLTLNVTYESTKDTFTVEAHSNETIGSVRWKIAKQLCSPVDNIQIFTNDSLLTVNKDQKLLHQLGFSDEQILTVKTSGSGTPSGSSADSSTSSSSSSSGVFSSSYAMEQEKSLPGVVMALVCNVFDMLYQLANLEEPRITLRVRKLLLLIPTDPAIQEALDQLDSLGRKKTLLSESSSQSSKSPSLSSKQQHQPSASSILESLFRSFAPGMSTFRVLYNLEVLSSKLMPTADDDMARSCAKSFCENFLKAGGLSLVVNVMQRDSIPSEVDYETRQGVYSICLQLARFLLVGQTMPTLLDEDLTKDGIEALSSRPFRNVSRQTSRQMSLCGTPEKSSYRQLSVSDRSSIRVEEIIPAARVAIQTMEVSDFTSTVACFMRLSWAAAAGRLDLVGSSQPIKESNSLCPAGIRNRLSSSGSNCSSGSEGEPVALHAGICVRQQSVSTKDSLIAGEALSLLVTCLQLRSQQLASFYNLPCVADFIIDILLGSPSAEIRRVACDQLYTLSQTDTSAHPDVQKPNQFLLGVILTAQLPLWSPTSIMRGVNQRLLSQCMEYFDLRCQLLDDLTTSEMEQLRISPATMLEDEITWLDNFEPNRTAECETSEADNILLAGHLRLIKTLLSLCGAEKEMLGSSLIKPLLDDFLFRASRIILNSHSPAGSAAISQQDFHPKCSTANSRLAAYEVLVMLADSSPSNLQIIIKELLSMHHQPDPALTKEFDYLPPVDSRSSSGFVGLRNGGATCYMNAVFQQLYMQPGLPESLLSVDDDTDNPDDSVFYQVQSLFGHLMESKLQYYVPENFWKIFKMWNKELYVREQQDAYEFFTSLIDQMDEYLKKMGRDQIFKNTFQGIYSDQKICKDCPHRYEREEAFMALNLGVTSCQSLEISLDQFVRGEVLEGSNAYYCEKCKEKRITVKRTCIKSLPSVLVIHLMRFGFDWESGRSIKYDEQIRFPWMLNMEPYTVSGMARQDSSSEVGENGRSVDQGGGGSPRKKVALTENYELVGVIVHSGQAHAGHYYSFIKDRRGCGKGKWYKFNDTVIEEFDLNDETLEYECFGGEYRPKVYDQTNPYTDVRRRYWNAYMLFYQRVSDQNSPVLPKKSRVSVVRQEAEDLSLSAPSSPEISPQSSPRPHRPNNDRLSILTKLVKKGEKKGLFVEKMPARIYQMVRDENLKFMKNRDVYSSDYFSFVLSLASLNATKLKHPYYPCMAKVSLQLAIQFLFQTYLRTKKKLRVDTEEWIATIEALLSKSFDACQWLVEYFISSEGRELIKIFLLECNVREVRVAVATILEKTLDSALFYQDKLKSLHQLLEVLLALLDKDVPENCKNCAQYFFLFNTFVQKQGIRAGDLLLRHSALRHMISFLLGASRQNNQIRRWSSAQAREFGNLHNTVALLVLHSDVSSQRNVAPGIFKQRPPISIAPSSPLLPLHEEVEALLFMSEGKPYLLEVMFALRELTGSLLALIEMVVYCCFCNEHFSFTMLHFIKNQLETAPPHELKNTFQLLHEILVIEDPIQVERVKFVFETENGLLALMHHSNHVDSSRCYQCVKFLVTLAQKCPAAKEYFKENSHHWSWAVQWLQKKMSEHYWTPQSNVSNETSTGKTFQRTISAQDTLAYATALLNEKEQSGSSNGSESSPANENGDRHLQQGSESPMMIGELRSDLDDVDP
Outline: as §1

USP25 = target: T2, USP25 (UniProt Q9UHP3)
T2 sequence (whole entry): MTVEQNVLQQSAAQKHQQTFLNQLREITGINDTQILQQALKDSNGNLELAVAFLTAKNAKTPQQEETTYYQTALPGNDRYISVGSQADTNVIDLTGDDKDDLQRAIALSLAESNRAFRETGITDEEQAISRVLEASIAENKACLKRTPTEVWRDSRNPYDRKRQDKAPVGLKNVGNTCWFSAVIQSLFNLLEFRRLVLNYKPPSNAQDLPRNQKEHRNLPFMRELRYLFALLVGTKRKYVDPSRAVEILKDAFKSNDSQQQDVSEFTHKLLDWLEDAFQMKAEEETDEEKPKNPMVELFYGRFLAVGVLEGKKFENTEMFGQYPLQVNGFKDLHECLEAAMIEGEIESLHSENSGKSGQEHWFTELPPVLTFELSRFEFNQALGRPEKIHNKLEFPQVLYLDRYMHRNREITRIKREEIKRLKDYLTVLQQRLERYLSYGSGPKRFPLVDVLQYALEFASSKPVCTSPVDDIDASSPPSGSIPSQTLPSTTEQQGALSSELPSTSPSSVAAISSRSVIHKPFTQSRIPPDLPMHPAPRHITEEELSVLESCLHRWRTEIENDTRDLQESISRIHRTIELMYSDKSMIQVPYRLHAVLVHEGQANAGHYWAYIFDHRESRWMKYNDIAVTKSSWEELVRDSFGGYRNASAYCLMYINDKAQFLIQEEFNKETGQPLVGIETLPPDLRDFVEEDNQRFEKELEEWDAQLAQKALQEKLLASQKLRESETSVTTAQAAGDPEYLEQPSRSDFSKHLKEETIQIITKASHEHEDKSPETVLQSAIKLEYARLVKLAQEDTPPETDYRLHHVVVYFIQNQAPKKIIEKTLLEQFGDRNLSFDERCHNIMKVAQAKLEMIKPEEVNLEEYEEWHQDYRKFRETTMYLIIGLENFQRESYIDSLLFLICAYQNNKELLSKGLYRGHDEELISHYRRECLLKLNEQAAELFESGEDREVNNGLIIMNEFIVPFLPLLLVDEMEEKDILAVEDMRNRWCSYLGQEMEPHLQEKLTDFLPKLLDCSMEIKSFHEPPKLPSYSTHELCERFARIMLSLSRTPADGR
Outline: as §1

USP28 = target: T3, USP28 (UniProt Q96RU2)
T3 sequence (whole entry): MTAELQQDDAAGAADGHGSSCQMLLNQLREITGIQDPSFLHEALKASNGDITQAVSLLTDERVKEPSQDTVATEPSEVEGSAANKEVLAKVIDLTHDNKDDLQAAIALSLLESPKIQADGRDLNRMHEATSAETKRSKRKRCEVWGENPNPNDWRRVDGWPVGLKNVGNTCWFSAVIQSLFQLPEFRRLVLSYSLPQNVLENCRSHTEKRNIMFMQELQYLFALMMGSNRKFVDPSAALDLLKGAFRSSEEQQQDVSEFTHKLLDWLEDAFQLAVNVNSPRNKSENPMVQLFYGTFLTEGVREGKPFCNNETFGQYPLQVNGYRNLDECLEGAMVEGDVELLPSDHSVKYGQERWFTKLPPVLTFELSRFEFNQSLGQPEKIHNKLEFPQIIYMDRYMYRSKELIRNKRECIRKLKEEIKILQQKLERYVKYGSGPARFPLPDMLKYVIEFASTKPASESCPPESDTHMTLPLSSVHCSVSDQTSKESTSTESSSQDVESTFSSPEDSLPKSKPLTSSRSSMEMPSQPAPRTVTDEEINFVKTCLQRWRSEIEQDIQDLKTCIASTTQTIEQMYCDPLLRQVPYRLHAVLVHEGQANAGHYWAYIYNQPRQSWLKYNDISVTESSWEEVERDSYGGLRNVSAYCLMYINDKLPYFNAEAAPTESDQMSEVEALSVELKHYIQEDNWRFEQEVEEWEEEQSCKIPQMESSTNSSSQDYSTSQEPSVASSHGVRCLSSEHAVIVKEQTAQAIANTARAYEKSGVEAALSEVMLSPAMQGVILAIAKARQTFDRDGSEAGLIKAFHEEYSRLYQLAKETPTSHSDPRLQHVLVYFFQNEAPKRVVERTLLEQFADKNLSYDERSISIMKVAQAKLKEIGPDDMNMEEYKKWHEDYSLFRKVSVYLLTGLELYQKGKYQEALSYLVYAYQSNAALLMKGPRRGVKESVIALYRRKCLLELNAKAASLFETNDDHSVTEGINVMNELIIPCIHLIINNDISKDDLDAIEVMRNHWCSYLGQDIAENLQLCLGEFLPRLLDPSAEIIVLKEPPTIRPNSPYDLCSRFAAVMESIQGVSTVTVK
Outline: as §1

Measured: log2 ratio of Biotin-Ahx-Ub-VS probe labelling

Cl.O=C(CCl)N[C@H]1C[C@@H](n2cccn2)C1
inactive: USP16 0.0253 | USP19 -0.157 | USP24 -0.464 | USP25 -0.201 | USP28 -0.188
